# Source: ChEMBL document CHEMBL3988442, “University of Dundee, Small-Polar-MMV Screening Library” (2021)
# Among all 66,000 compounds or so, about 960 (1.5%) showed an effect of 50% or more. Many of the other results were omitted from the sample, so strong results are more common in it than they were.
# Test system: Trypanosoma brucei
# Assay: Trypanosoma brucei 72 hour study
# Assay type: functional, organism-based
# Design: scale not given: in the data most compounds retested in dose-response had high values
structure (smiles),measurement,setting,value
COc1ccc2c(c1)CN(c1cc(N3CCCC3CO)ncn1)CC2 (stereo unspecified),Percent Effect,"30.3 µM, […]",27.38%
COc1cccc(CN2CCCC2c2ccc[nH]2)c1 (stereo unspecified),Percent Effect,"30 µM, 30.03 µM",1.101%
CCc1ncc(CN2CCOC(Cc3cccc(F)c3)C2)cn1 (stereo unspecified),Percent Effect,"30.3 µM, […]",-57.81%
Cc1nc(-c2cc(C(=O)NCCN3CCOCC3)c3ccccn23)cs1.O=C(O)C(F)(F)F,Percent Effect,"30 µM, 30.03 µM",-1.462%
O=C(Nc1ccccc1Cl)N1CCN(CC2CC2)[C@@H]2CS(=O)(=O)C[C@@H]21,Percent Effect,"30 µM, 30.03 µM",-39.32%
Fc1cccc(N2CCCC3(CN(Cc4nccs4)CCO3)C2)c1.O=C(O)C(F)(F)F.O=C(O)C(F)(F)F (stereo unspecified),Percent Effect,"30.3 µM, […]",9.59%
Cc1ncsc1CN1C[C@@H]2COC[C@]2(C(=O)NCC2CC2)C1.O=C(O)C(F)(F)F,Percent Effect,"30 µM, 30.03 µM",-10.84%
CO[C@@H]1CCN(c2nnc(C)s2)C[C@@H]1Cc1cccc(C)c1.O=C(O)C(F)(F)F,Percent Effect,"30.3 µM, […]",-8.568%
O=C(NCC1CCOC1)N1CCN(Cc2ccc3c(c2)OCO3)CC1 (stereo unspecified),Percent Effect,"30.3 µM, […]",1.586%
COCCNC(=O)N1CCCC1COc1ccccc1 (stereo unspecified),Percent Effect,"30.3 µM, […]",-9.999%
Cl.c1cc(CNc2cnc(C3CCCN3)cn2)ccn1 (stereo unspecified),Percent Effect,"30.3 µM, […]",-6.296%
Cn1nccc1C(=O)N1CC[C@]2(C[C@H](OCc3ccccn3)CO2)C1.O=C(O)C(F)(F)F,Percent Effect,"30.3 µM, […]",-48.61%
COCCC(=O)N[C@H]1CC[C@H](Nc2nccc(-c3ccncc3)n2)C1,Percent Effect,"30 µM, 30.03 µM",-1.414%
O=C(NCC1CCOCC1)[C@H]1C[C@@H]2CCN(c3nncs3)C[C@@H]2O1.O=C(O)C(F)(F)F,Percent Effect,"30.3 µM, […]",-23.29%
CCCNC(=O)c1cc2c(s1)CCN2C(=O)c1ccccc1,Percent Effect,"30.3 µM, […]",-5.969%
CC(C)CS(=O)(=O)N1C[C@H]2C[C@H](C(=O)N3CCN(C)CC3)[C@@H](C1)O2.O=C(O)C(F)(F)F,Percent Effect,"30.3 µM, […]",-51.72%
Cc1cc2occ(CC(=O)N3CCC(O)(CN(C)C)C3)c2cc1Cl (stereo unspecified),Percent Effect,"30.3 µM, […]",99.94%
O=C(O)C(F)(F)F.O=C(O)C(F)(F)F.O=C1NC2(CCN(Cc3ccc(F)cc3)CC2)CC1c1ccncc1 (stereo unspecified),Percent Effect,"30 µM, 30.03 µM",28.32%
CNc1oc(-c2ccc(S(=O)(=O)N(C)C)o2)nc1C#N,Percent Effect,"30 µM, 30.03 µM",-28.85%
CN(c1ncc(C(=O)Nc2ccccc2)c(N)n1)C1CCCCC1,Percent Effect,"30.3 µM, […]",1.024%
Cc1ccccc1CNC(=O)Cn1ncc2c1c(C)nn2C,Percent Effect,"30.3 µM, […]",-7.192%
CCN(Cc1ccc(O)c(C(=O)O)c1)CC1CCOCC1,Percent Effect,"30 µM, 30.03 µM",-62.42%
COC(=O)c1ccc2c(-c3ccnc(N[C@@H](C)CO)n3)c[nH]c2c1,Percent Effect,"30.3 µM, […]",47.11%
O=c1c(CN2CC3CCCN3C[C@@H]2CCO)coc2ccc(Cl)cc12 (stereo partly specified),Percent Effect,"30.3 µM, […]",-20.01%
CCCn1cc(S(=O)(=O)N[C@H]2CN(CCO)C[C@@H]2C2CC2)cn1,Percent Effect,"30 µM, 30.03 µM",-20.35%
COC1CN(C(=O)CC(C)(C)C)CCC(=O)N(C)c2ccccc21 (stereo unspecified),Percent Effect,"30.3 µM, […]",-11.06%
CC(=O)Nc1cc(C2CC2)nn1-c1nc(C)c(C)c(=O)[nH]1,Percent Effect,"30 µM, 30.03 µM",-12.81%
CCNC(=O)c1cnc(Cc2ccc(F)cc2)s1,Percent Effect,"30 µM, 30.03 µM",3.769%
Cc1nc(CCN)cc(N2CCC(O)(c3ccccc3)C2)n1 (stereo unspecified),Percent Effect,"30 µM, 30.03 µM",-28.3%
CN(C)c1ncc2c(O)nc(C3CCNCC3)cc2n1.Cl,Percent Effect,"30.3 µM, […]",-29.5%
COc1ccc(NC(=O)c2cnc(N(C)C3CCCCC3)nc2N)cc1,Percent Effect,"30.3 µM, […]",61%
CN(c1ccncn1)C1CC2(CCN(C(=O)Cc3cccs3)C2)C1 (stereo unspecified),Percent Effect,"30.3 µM, […]",-10.04%
CS(=O)(=O)N1C[C@H]2CCC[C@@]2(COc2ccccn2)C1.O=C(O)C(F)(F)F,Percent Effect,"30 µM, 30.03 µM",-36.44%
CNC(=O)CN1CC[C@H]2CN(C(=O)c3ccoc3)C[C@H]2C1.O=C(O)C(F)(F)F,Percent Effect,"30.3 µM, […]",-45.09%
CNC(=O)CN1CCCC(Cc2ccccc2OC)C1 (stereo unspecified),Percent Effect,"30.3 µM, […]",99.76%
Cc1ccc(C2COCCN2C(=O)c2ccc(N(C)C)cc2)o1 (stereo unspecified),Percent Effect,"30 µM, 30.03 µM",5.525%
CS(=O)(=O)N1Cc2ccccc2C2(CCN(C(=O)c3ccno3)CC2)C1,Percent Effect,"30.3 µM, […]",-25.32%
CCCN(CCC)c1ncc(S(=O)(=O)c2ccccc2)c(N)n1,Percent Effect,"30.3 µM, […]",81.44%
Cc1occc1C(=O)N1CCC[C@]2(C[C@@H](OCc3ccccn3)CO2)C1.O=C(O)C(F)(F)F,Percent Effect,"30.3 µM, […]",-89.01%
Cc1csc2c(N3CCNC(C(=O)Nc4ccc(F)cc4)C3)ncnc12 (stereo unspecified),Percent Effect,"30 µM, 30.03 µM",72.13%
CCn1ccnc1CN1CCCC1C(=O)Nc1nccs1 (stereo unspecified),Percent Effect,"30.3 µM, […]",4.608%
CCSc1cncc(N2CCC(C(=O)Nc3ccccn3)CC2)n1,Percent Effect,"30.3 µM, […]",12.36%
COc1ccc(C)cc1CN(Cc1nc(C)c(C)o1)C1CCN(C)C1 (stereo unspecified),Percent Effect,"30 µM, 30.03 µM",82.74%
Cc1cnn(CCNCc2nc(CNC(=O)c3ccccc3)no2)c1,Percent Effect,"30.3 µM, […]",55.13%
CC(NC(=O)NCc1cc(Br)cs1)c1ccccn1 (stereo unspecified),Percent Effect,10 µM,-58.94%
COc1ccc(CN2CCC(c3nnc(-c4scnc4C)o3)CC2)cc1,Percent Effect,"30.3 µM, […]",3.062%
Cn1ncc2c(N[C@@H]3C[C@@H]4CC[C@H]3C4)nc(-c3ccncc3)nc21,Percent Effect,"30.3 µM, […]",-15.13%
CCCn1cc(-c2ccnc(NC3CCc4ccccc4C3)n2)c(C)n1 (stereo unspecified),Percent Effect,"30 µM, 30.03 µM",2.067%
CCCn1cc(-c2ccnc(NC3CCCc4ccccc43)n2)c(C)n1 (stereo unspecified),Percent Effect,"30 µM, 30.03 µM",15.8%
CCc1cc(N[C@@H]2C[C@H]3CC[C@@H]2C3)n2nccc2n1,Percent Effect,"30 µM, 30.03 µM",24.99%
CCCn1ncc(-c2ccnc(NC3CCSC3)n2)c1C (stereo unspecified),Percent Effect,"30.3 µM, […]",99.54%
CCCn1cc(-c2ccnc(NC3CCc4ccccc43)n2)c(C)n1 (stereo unspecified),Percent Effect,"30 µM, 30.03 µM",34.15%
CCCn1ncc(-c2ccnc(N[C@@H]3C[C@@H]4CC[C@H]3C4)n2)c1C,Percent Effect,"30.3 µM, […]",89.15%
CCCn1ncc(-c2ccnc(NC3CCCc4ccccc43)n2)c1C (stereo unspecified),Percent Effect,"30 µM, 30.03 µM",93.43%
CCCn1ncc(-c2ccnc(NC3CC(C)(C)NC(C)(C)C3)n2)c1C,Percent Effect,"30.3 µM, […]",25.37%
Cc1ccc(C(=O)N2CCC3(CCN3c3ncccn3)C2)cn1.O=C(O)C(F)(F)F (stereo unspecified),Percent Effect,"30 µM, 30.03 µM",-27.47%
COC(=O)CCN(C)C(=O)c1csc(Cc2ccccc2F)n1,Percent Effect,"30 µM, 30.03 µM",-48.33%
O=C(O)C(F)(F)F.O=C(c1ccccc1)N1CCC2(CCCN2c2ncccn2)CC1,Percent Effect,"30 µM, 30.03 µM",-3.287%
Cc1nnsc1CN1C[C@H]2CC[C@@H]1CN(Cc1ccc(F)cc1)C2,Percent Effect,"30 µM, 30.03 µM",-34.67%
Oc1cccc(CN2C[C@H]3CC[C@@H]2CN(Cc2ccc(F)cc2)C3)c1,Percent Effect,"30.3 µM, […]",102.6%
CCCN1C[C@H]2CC[C@@H]1CN(Cc1cccc(O)c1)C2,Percent Effect,"30.3 µM, […]",-137.4%
